Results published in PubChem BioAssay AID2685 (National Center for Advancing Translational Sciences (NCATS), 2010).
About 2,100 (0.66%) of roughly 320,000 compounds were called active. Not shown: some 53% with an inconclusive outcome. Calls come from the whole dose curve; as a rule, active = well fitted inhibition curve with a large enough effect in the signal ratio, with a control signal flat (not every such curve was filed as active); inconclusive = small, poorly fitted or top-dose-only effect, or effect the other way, or a change in a side signal; inactive = flat fitted curve, though single readings scatter; the % refers to the signal ratio. This excerpt belongs to a sample that is enriched for actives.

test: qHTS Assay for Lipid Storage Modulators in Drosophila S3 Cells; conditions: BODIPY lipid droplet fluorescence, 18-24 h, cells fed with added oleic acid; cell number change: measured here: cell count max response; series mostly up to 46.1 µM; lipid storage change, negative = inhibition: at the top concentration;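 for cell number change: cells counted by Cell Tracker Red CMTPX staining in the red channel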; for lipid storage change, negative = inhibition: % is set by controls: 0 for no effect and ±100 for the full control effect
Outline: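 Laser-scanning cytometry quantifies lipid droplet accumulation (500–530 nm total intensity; droplet/cell object ratio) in oleic acid-fed (400 uM added) Drosophila S3 cells treated with a concentration series. 20 uM Triacsin C defined 100% inhibition.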
Potency is the fitted concentration of half-maximal effect.

SMILES	lipid storage change, negative = inhibition	cell number change [%]	outcome	Potency
Cn1c2ccccc2c2nnc(SCC(=O)NC3CC3)nc21	–	-0.952	inactive	–
Cc1ccc(NC(=S)N(CCN2CCOCC2)Cc2ccccc2F)cc1	5.28% (inactive)	-12.7	–	–
O=C(O)c1ccc(COc2ccc([N+](=O)[O-])cc2)o1	–	–	inactive	–
COc1ccccc1Cn1c(C(C)C)nc2ccccc21	0.143% (inactive)	8.07	–	–
COc1ccc(S(=O)(=O)N(C)c2ccc(C(=O)N3CCCCC3)cc2)cc1	–	–	inactive	–
CCOc1ccc(NC(=O)CCC(=O)NNC(=O)c2ccc(Br)o2)cc1	–	5.86	–	6.51 µM (active)
CN1CCN(C(=O)C2=C[C@@H](c3csc4ccccc34)C[C@@H](OCc3ccc(CO)cc3)O2)CC1	6.22% (inactive)	5.1	–	–
O=C(/C=C/c1cccc([N+](=O)[O-])c1)c1ccco1	–	-29.8	–	4.11 µM (active)
CCc1ccc(NC(=O)C(=S)NC2CCCCC2)cc1	–	1.88	inactive	–
CC(C)c1ccc2[nH]c3nc(SCC(=O)N4CCOCC4)nnc3c2c1	-0.666% (inactive)	-11.8	–	–
CNC(=O)COC(=O)c1c2c(nc3ccccc13)CCC2	0.527% (inactive)	-0.369	–	–
CCOc1ccc(CCNC(=O)CCn2cccc2)cc1OCC	11.2% (inactive)	0.009	–	–
CCc1nn(CC(=O)NCCCN(CC)CC)c(=O)c2cc3sc(C)cc3n12	11% (inactive)	7.9	–	–
CCOC(=O)C(C(=O)OCC)c1c([N+](=O)[O-])c(=O)n2c3c(cccc13)CCC2	12.6% (inactive)	0.163	–	–
COc1ccc2[nH]c(C)c(CN3CCCCC3)c(=O)c2c1	-27.3% (inactive)	-15.2	–	–
CC(C)(C)NC(=O)NC(=O)COC(=O)Cn1c(C(F)(F)F)nc2ccccc21	–	-8.07	–	5.17 µM (active)
O=C(NCn1cnccc1=O)c1ccccc1	–	1.39	–	20.6 µM (active)
O=C1CC(c2ccc3c(c2)OCCO3)Oc2ccc([N+](=O)[O-])cc21 (configuration not stated)	–	-9.91	–	7.31 µM (active)
C/C(=N\NC(=O)Cc1c(Cl)cccc1Cl)c1cccnc1	24.2% (inactive)	–	–	–
O=C1N(CC(=O)N2CCc3ccccc32)CCN1Cc1ccc(Cl)cc1	–	–	inactive	–
COC(=O)c1ccc(COc2ccccc2/C=N/NS(=O)(=O)c2ccccc2)cc1	-8.74% (inactive)	-14.9	–	–
C[C@H](NC(=O)[C@H]1N2C(=O)c3ccccc3C2SC1(C)C)C(=O)N1CCC[C@H]1C(=O)O (some centres not stated)	26.5% (inactive)	–	–	–
CC(C)OC(=O)/C(C#N)=C\c1cccnc1	2.35% (inactive)	5.73	–	–

SMILES	lipid storage change, negative = inhibition	cell number change [%]	outcome	Potency
CC(=O)Nc1ccc(OCCCNC(=O)c2c(-c3ccccc3)noc2C)cc1	-5.94% (inactive)	-3.99	–	–
COc1ccc(C(NC(=O)C(C)(C)C)NC(=O)C(C)(C)C)cc1	–	-2.15	inactive	–
Cc1cn(Cc2ccccc2)c(=O)[nH]c1=O	-2.22% (inactive)	-5.94	–	–
Cc1ccc(-n2nc(C)c(C(=O)N3CCN(C(=O)c4ccco4)CC3)c2-n2cccc2)cc1	–	-18.3	–	16.4 µM (active)
O=S(=O)(Nc1cccnc1)c1ccc(Br)c2ccccc12	–	-5.22	–	7.31 µM (active)
CC(Oc1ccc2c(-c3ccccc3)cc(=O)oc2c1)C(=O)NCC1CCC(C(=O)O)CC1 (configuration not stated)	-7.92% (inactive)	–	–	–
Cn1cccc1CC(=O)N/N=C/c1ccc(Cl)cc1	16.8% (inactive)	-7.57	–	–
CCOc1cc(S(=O)(=O)NCc2ccccc2)ccc1Br	13.7% (inactive)	-16.8	–	–
CN(C(=O)/C=C/c1ccc([N+](=O)[O-])s1)c1ccccc1	-2.6% (inactive)	5.5	–	–
CCN(CC)c1ccc(/C=C(\C#N)C(N)=O)cc1	-7.84% (inactive)	-5.93	–	–
O=C(COC(=O)Cn1cnc2ccccc21)NCc1ccc(F)cc1	6.01% (inactive)	21.3	–	–
COc1ccc(OC)c(NC=C2C(=O)OC3(CCCCC3)OC2=O)c1	-31.6% (inactive)	-8.05	–	–
C=CCn1c(SCC(=O)O)nnc1-c1ccc(C(C)(C)C)cc1	-0.438% (inactive)	5.05	–	–
CC(C)Cn1c(CCNC(=O)c2ccco2)nc2ccccc21	–	–	–	3.66 µM (active)
CCOC(=O)C1=C(C)OC(N)=C(C#N)C1c1cccc(C)c1 (configuration not stated)	17.7% (inactive)	26.4	–	–
C#CCN(C(=O)c1ccc(OC)c(OC2CCN(C(C)C)CC2)c1)C1CCCCC1	–	13.3	inactive	–
CCOC(=O)CS(=O)(=O)c1ccccc1	-0.796% (inactive)	1.52	–	–
COc1cc(C(=O)Nc2ccc(C)cn2)ccc1OCC(=O)N1CCOCC1	–	5.26	–	20.6 µM (active)
COc1ccc(-n2ncc3c(NCc4cccnc4)ncnc32)cc1	–	-6.4	inactive	–
COc1ccc(CNC(=O)c2cc(=O)c3cc(C)c(C)cc3o2)cc1	25% (inactive)	22.5	–	–
CC(NC(=O)c1ccco1)c1nc(-c2ccc(Cl)cc2)no1 (configuration not stated)	–	–	inactive	–
CCOC(=O)c1sc(NC(=O)CSc2n[nH]c(-c3ccccc3)n2)c(C#N)c1C	–	–	inactive	–
COc1ccc(OC)c(CN2CCN(C(=O)CNC(=O)c3ccc(C(C)(C)C)cc3)CC2)c1	–	-27.4	–	1.46 µM (active)

SMILES	lipid storage change, negative = inhibition	cell number change [%]	outcome	Potency
CN=C1S/C(=C\c2ccc(Sc3ccc(Cl)cc3)o2)C(=O)N1C	13.4% (inactive)	–	–	–
Cn1cccc2[nH]c(=O)nc1-2	-8.1% (inactive)	10.2	–	–
CC(=O)N/C(=C/c1ccccc1)C(=O)NCCO	-18.3% (inactive)	7.72	–	–
CC(C)(C)c1cc(C(=O)CCN2CCOCC2)cc(C(C)(C)C)c1O	–	-17.7	–	29.1 µM (active)
COc1ccc(S(=O)(=O)NCC2CCCN(C(=O)CC3CCCC3)C2)cc1 (configuration not stated)	–	-9.37	inactive	–
Cc1cc(N/N=C/c2ccc(O)cc2O)nc(N2CCOCC2)n1	-0.596% (inactive)	-4.63	–	–
CC(=O)c1c(C)nn(-c2ccccc2)c1C	7.42% (inactive)	16.2	–	–
O=C1c2cccc3cccc(c23)C(=O)N1Nc1ccccc1	-24.6% (inactive)	13.9	–	–
O=C(Cn1cnc2ccccc2c1=O)NCCC(=O)Nc1ccccc1C(F)(F)F	–	-3.75	–	0.0651 µM (active)
COC(=O)COc1nsnc1N1CCOCC1	–	1.29	–	5.8 µM (active)
CC12CN(S(=O)(=O)c3ccccc3)CC(C)(CN(S(=O)(=O)c3ccccc3)C1)C2	1.31% (inactive)	1.2	–	–
COc1ccccc1NC(=S)NCc1ccc(F)cc1	–	-1.4	–	11.6 µM (active)
CC(=O)C(Cc1ccccc1)NC(=O)COC(=O)CCN1C(=O)C2CC=CCC2C1=O (configuration not stated)	11% (inactive)	7.02	–	–
O=S1(=O)N=C(Oc2cccc3ccccc23)c2ccccc21	-0.954% (inactive)	3.24	–	–
CCCCNCCOCCSc1ccc(Cl)cc1	-18.9% (inactive)	-17.4	–	–
O=c1cc(NCc2ccco2)[nH]c(=O)n1-c1ccc(Br)cc1	1.04% (inactive)	-12.2	–	–
CCN=C1SC(C(=O)Nc2cccc(C)c2)CC(=O)N1CC (configuration not stated)	3.18% (inactive)	-13.5	–	–
COc1ccc(C(=O)N2CCC(=O)N(C(CO)Cc3ccccc3)CC2)cc1 (configuration not stated)	1.55% (inactive)	-2.26	–	–
CC[C@@H]1CC=C[C@H]2[C@H]1C(=O)N(Cc1ccccc1)[C@H]2c1ccc2ccccc2c1	3.66% (inactive)	–	–	–
Cc1ccsc1C(=O)N(C)CC(=O)Nc1ccccc1Br	15.6% [at 0.0737 µM] (inactive)	–	–	–
CCCNC(=O)CN(C)S(=O)(=O)c1ccc(F)cc1	–	-1.04	inactive	–
CSC(=NC1CCCCC1)NS(=O)(=O)c1ccccc1	-23.2% (inactive)	–	–	–
Cc1ccc2c(c1)c1nnc(SCC(=O)NC3CC3)nc1n2C	–	0.855	–	5.8 µM (active)

SMILES	lipid storage change, negative = inhibition	cell number change [%]	outcome	Potency
CC(=O)c1cc(-c2ccccc2)n(CC(=O)NC2CCCC2)c1C	-17.9% (inactive)	-1.74	–	–
CSc1ccc(CN2CCCC(N3CCN(c4ccccc4)CC3)C2)cc1 (configuration not stated)	12.6% (inactive)	-9.94	–	–
COc1ccc(C(C)=O)cc1COC(=O)c1cccnc1Cl	-19.8% (inactive)	20.9	–	–
Cc1ccccc1S(=O)(=O)Cc1ccc(C(=O)NC(C)c2ccccc2)o1 (configuration not stated)	–	–	inactive	–
O=C1ON=C(c2ccccc2)/C1=C/c1cccnc1	-24.6% (inactive)	4.4	–	–
O=C(Nc1cccc(-c2ccc(F)cc2)c1)C1CCCN(Cc2cccnc2)C1 (configuration not stated)	–	-21.8	inactive	–
COCCNC(=O)c1ccc2c(c1)S(=O)(=O)c1cc(Cl)ccc1C2=O	–	9.21	–	5.8 µM (active)
O=C(Nc1ccccc1C(=O)OC1CCOC1=O)c1ccco1 (configuration not stated)	–	2.86	inactive	–
Cc1c(C(=O)N(CCC#N)c2ccccc2)sc2nc3n(c(=O)c12)CCCC3	-10.6% (inactive)	7.46	–	–
CC(C)NC(=O)CCCOc1ccc(Cl)cc1Cl	2.67% (inactive)	5.02	–	–
Cc1cc(NC2CCCC2)n2nc(C)c(-c3ccccc3)c2n1	-0.485% (inactive)	-2.08	–	–
Cc1cc(F)c(F)c(C(=O)NC2CC2)c1Cl	–	–	–	9.2 µM (active)
COc1ccc(OCCCn2ccnc2)cc1	–	-3.82	inactive	–
O=C1/C(=C/c2cccs2)COc2ccccc21	-5.09% (inactive)	-6.21	–	–
Cc1ccc(Nc2cnn(C34CC5CC(CC(CC(=O)O)(C5)C3)C4)c(=O)c2Cl)c(Cl)c1	2.44% (inactive)	5.36	–	–
CN(CC(=O)Nc1cccc(F)c1)C(=O)c1cc(=O)[nH]c2ccccc12	–	6.52	inactive	–
CNC(=O)c1ccc(OC2CSC2)cc1	–	-3.88	–	16.4 µM (active)
CC(=O)Nc1sc(C)c(C)c1CN1CCN(S(=O)(=O)c2ccccc2)CC1	–	–	inactive	–
O=C(CN1C(=O)NC(Cc2ccccc2)C1=O)Nc1ccccc1 (configuration not stated)	–	–	inactive	–
CCOc1ccccc1CN1CCNC(=O)C1CC(=O)NCCN1CCOC1=O (configuration not stated)	–	19.4	–	2.31 µM (active)
CCN(CC)CCNC(=O)c1ccc(NC(=O)c2ccc3c(c2)CCC3)cc1	9.17% (inactive)	2.22	–	–
Cc1ccc(S(=O)(=O)N(C)C)cc1NS(=O)(=O)c1ccc(Cl)s1	–	0.163	–	6.51 µM (active)
Cc1cccc(Nc2nc(N)nc(CN3CCN(c4ccc(F)cc4)CC3)n2)c1	–	-18.7	inactive	–
